Source: PubChem BioAssay

Each compound was assayed against Pro-neuregulin-1, membrane-bound isoform (Homo sapiens) (UniProt Q02297) (assay: NRG1 binders on small-molecule microarrays, primary screen, psychiatric disease protein project, biochemical, small-molecule microarray, fluorescence 635/667 (AID 1075;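 note: score combines 667 nm spot fluorescence with signal to noise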)). Settings: NRG1 binding, 635 nm fluorescence, higher = more signal.
Sequence of Pro-neuregulin-1, membrane-bound isoform (Homo sapiens) (Q02297 whole entry, looked up, canonical isoform): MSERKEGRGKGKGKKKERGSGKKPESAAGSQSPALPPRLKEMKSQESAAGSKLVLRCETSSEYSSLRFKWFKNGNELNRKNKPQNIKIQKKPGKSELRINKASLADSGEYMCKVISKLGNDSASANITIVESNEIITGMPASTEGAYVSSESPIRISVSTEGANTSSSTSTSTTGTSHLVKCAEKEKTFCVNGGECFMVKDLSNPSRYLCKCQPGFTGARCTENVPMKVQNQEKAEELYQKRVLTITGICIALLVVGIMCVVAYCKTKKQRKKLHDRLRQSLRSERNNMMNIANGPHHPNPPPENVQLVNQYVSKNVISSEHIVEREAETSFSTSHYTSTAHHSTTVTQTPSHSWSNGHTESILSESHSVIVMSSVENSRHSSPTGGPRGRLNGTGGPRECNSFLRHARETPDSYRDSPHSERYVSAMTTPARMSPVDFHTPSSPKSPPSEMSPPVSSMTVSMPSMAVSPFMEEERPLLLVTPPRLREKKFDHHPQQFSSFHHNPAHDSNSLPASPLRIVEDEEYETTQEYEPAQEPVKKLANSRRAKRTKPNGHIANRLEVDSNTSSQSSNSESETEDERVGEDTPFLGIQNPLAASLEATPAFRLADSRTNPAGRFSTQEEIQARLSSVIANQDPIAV

Row | Compound | composite z-score
1 | C=CCC(OC(C)=O)[C@@H]1[C@@H](N(Cc2cc3ccccc3o2)C(=O)Cc2ccc(OC)cc2)c2cc(OCCCO)ccc2N1C(=O)c1ccc2ccccc2n1 (stereo partly specified) | -0.251
2 | C=C(COC)/C(=C/C[C@@H](OC(C)=O)c1ccccc1OCCO)c1cnc2ccccc2c1 | 1.23
3 | Cc1ccc(S[C@]2(C(=O)NCC(F)(F)F)CC(=O)N(Cc3ccccc3C(F)(F)F)[C@@H]2c2ccc(CO)cc2)cc1 | -0.401
4 | C=CCC(OC(C)=O)[C@@H]1[C@@H](N(Cc2cccc3ccccc23)C(=O)Cc2ccc(OC)cc2)c2cc(OCCCO)ccc2N1C(=O)c1ccc2ccccc2c1 (stereo partly specified) | -0.0627
5 | COc1ccc([Si](C)(C)[C@@H]2[C@@H](CC(=O)N(CCO)Cc3ccccc3)O[C@]3(C(=O)N(Cc4ccc(N5C(=O)c6cccc7cccc5c67)cc4)c4ccccc43)[C@H]2C)cc1 | 0.933
6 | COC(=O)[C@@]1(Cc2ccc(OC)cc2)[C@H]2c3cc(C(=O)N(C)C)[nH]c3C[C@H]2CN1C(=O)c1ccccc1 | 0.882
7 | CCOc1cc(C(O)C2C=CC3C(=O)N(c4ccccc4)C(=O)C3N2Nc2ccccc2F)ccc1O (stereo unspecified) | 2.06
8 | O=C1O[C@@H](c2ccccc2)[C@@H](c2ccccc2)N2[C@@H](c3ccc(OCCO)cc3)[C@]3(C(=O)Nc4ccc(C#CC5(O)CCCCCC5)cc43)[C@@H](C(=O)O)[C@H]12 | 1.24
9 | COc1ccc(C(=O)Nc2ccc(CN3C(=O)[C@@]4(O[C@@H](CCn5cc(CCO)nn5)[C@H]([Si](C)(C)c5ccc(OC)cc5)[C@H]4C)c4ccccc43)cc2)cc1 | 0.587
10 | O=C1[C@H]2C=C(I)[C@H](C[C@@H]2OCCCCCCO)[C@@]12CO2 | -0.715
11 | CCCC#C[Si](O[C@H](CC)c1cn(Cc2ccccc2)nn1)(C(C)C)C(C)C | 0.53
12 | C=CCN1C(=O)[C@@]2(O[C@@H](CCn3cc([C@H](O)c4ccccc4)nn3)[C@H]([Si](C)(C)c3ccc(OC)cc3)[C@H]2C)c2cc(N3C(=O)c4cccc5cccc3c45)ccc21 | 0.548
13 | O=C1N(Cc2ccccc2)c2ccccc2C[C@@]12COC(c1ccc(OCCCO)cc1)=N2 | 1
14 | CC1CC/C=C\[C@H]2OC34C=CCN(c5ccc6ccccc6c5)C(=O)[C@H]3N(C(C)CO)C(=O)[C@@H]4C2C(=O)O1 (stereo partly specified) | -0.318
15 | COc1ccc(C(=O)Nc2cccc(CN3C(=O)[C@]4(O[C@H](CC(=O)N5Cc6ccccc6C[C@H]5CO)[C@@H]([Si](C)(C)c5ccc(OC)cc5)[C@@H]4C)c4ccccc43)c2)cc1 | 0.466
16 | COC(=O)c1cccc([C@H]2OC(=CC(=O)OC(C)C)C[C@@H](c3cccc(C(=O)OC)c3)O2)c1 | 1.4
17 | COC(=O)[C@@]1(Cc2ccc(F)cc2)[C@H]2c3cc(C(=O)N4CCCC4)n(Cc4cc(F)cc5c4OCOC5)c3C[C@H]2CN1C(=O)c1ccccc1 | 1.69
18 | C=C(CCCC)/C(=C/C[C@@H](OC(C)=O)c1ccc(CO)o1)c1cnc2ccccc2c1 | 1.31

Row | Compound | composite z-score
19 | CC(C)N1C(=O)C[C@@](C(=O)NCCN2CCOCC2)(c2ccc([N+](=O)[O-])cc2)[C@H]1c1ccc(CO)cc1 | 0.543
20 | C=C(CCCC)/C(=C/C[C@H](OC(=O)c1ccncc1)c1ccccc1OCCO)c1cc(C(=O)OC)ccc1OC | -0.217
21 | O=C1C[C@@](C(=O)NCc2ccccc2)(c2ccc([N+](=O)[O-])cc2)[C@@H](c2ccc(CO)cc2)N1C1CCCCC1 | 1.4
22 | CC(C)=C1C(=O)C(c2ccccc2)=C2CN3C(=O)N(CCc4ccccc4)C(=O)[C@]3(C)[C@H]21 | 1.81
23 | COCCOC(=O)N1C(=O)[C@@]2(c3cc(C#CCC(C(=O)OC)C(=O)OC)ccc31)[C@H](C(=O)Nc1nc3ccccc3s1)[C@H]1C(=O)O[C@H](c3ccccc3)[C@H](c3ccccc3)N1[C@@H]2c1ccc(OCCO)cc1 | 0.166
24 | COc1ccc(C(O)C2C=CC3C(=O)N(c4ccccc4)C(=O)C3N2Nc2ccc([N+](=O)[O-])cc2)c2ccccc12 (stereo unspecified) | 1.75
25 | C[N+](C)(C)CCCC[C@@H]1NC(=O)[C@@H]2C[C@H](C(=O)NCc3ccc(F)cc3)[C@H](c3ccc(O)cc3)N2C1=O | 1.3
26 | CC(C)OC(=O)CC(=O)CC(O)c1cccc([N+](=O)[O-])c1 (stereo unspecified) | 0.334
27 | O=C(NCC(O)CO)[C@@]1(CCS(=O)(=O)c2ccccc2)N=C(c2ccc(OCCCO)cc2)O[C@H]1c1ccccc1 (stereo partly specified) | 1.96
28 | Cc1ccc(C(C)CC(O)C2C=CC3C(=O)N(C)C(=O)C3N2Nc2ccccc2)o1 (stereo unspecified) | 0.812
29 | CCOC(=O)C[C@H]1[C@H](OC(=O)c2ccccc2-c2ccccc2)[C@@H](NC(=O)c2ccc3ccccc3c2)c2cc(OCCCO)ccc2N1C(=O)Cc1ccc(OC)cc1 | 0.0671
30 | Cc1ccc(S[C@]2(C(=O)NC(C)C)CC(=O)N(C3CCCCC3)[C@@H]2c2ccc(CO)cc2I)cc1 | 0.897
31 | N#Cc1ccc(NN2C(C(O)C3CC=CCC3)C=CC3C(=O)N(c4ccccc4)C(=O)C32)cc1 (stereo unspecified) | 1.89
32 | Cc1ccc(F)cc1S(=O)(=O)N[C@H]1CCN(Cc2ccc(OC(C)C)cc2)C1 | -0.0273
33 | C=CCOC(=O)[C@H]1[C@@H]2C(=O)O[C@@H](c3ccccc3)[C@@H](c3ccccc3)N2[C@@H](c2ccc(OCCOC(=O)[C@@H]3C[C@@H]4C(=O)N[C@@H](CCCC[N+](C)(C)C)C(=O)N4[C@@H]3c3ccc(O)cc3)cc2)[C@]12C(=O)Nc1ccc(I)cc12 | 1.44
34 | CCOC(=O)C1=C[C@@H](C(C)(C)C)N(S(=O)(=O)c2ccc(C)cc2)[C@H]1c1ccc(C#N)cc1 | 1.32
35 | CCOC(=O)C[C@H]1[C@H](OC(=O)Cc2ccc3c(c2)OCO3)[C@@H](NC(=O)c2ccc3ccccc3n2)c2cc(OCCCO)ccc2N1C(=O)Cc1ccc(OC)cc1 | 1.17
36 | COC(=O)[C@@]1(Cc2ccccc2)[C@H]2c3cc(C(=O)N(C)C)n(Cc4ccc(C(F)(F)F)nc4)c3C[C@H]2CN1C(=O)c1ccccc1 | 1.9
